# Experimental data taken from ChEMBL document CHEMBL3988442, “University of Dundee, Small-Polar-MMV Screening Library” (2021).
# About 13,000 (27%) of roughly 48,000 compounds showed an effect of 50% or more. The list shows a part of the results.
# Test system: Wolbachia pipientis
# Test: Anti-Wolbachia Cell-Based Screen
# Type: functional
# Design: scale not given: in the data most compounds retested in dose-response had high values
# Settings: 5 µM
row,Compound,Percent Effect [%]
1,Cl.Cl.c1cncc(COC[C@@H]2CCC[C@@]23CNCCO3)c1,86.08
2,Cn1cc(CN2C[C@@H]3CCC[C@@H](OCc4cccnc4)[C@@H]3C2)cn1,52.17
3,Cn1cnc(S(=O)(=O)N2C[C@H]3CN(Cc4ccccn4)C[C@H]3C2)c1.O=C(O)C(F)(F)F.O=C(O)C(F)(F)F,1.449
4,COCCO[C@@H]1C[C@H]2CN(C(=O)c3ccc(C)nc3)CCN2C1,-21.72
5,CN(C)[C@@H]1CN(C(=O)Cc2cccs2)[C@@H]2CCCO[C@H]12.O=C(O)C(F)(F)F,115.4
6,CN(C)C(=O)[C@H]1CC[C@@H]2[C@@H](CCN2Cc2ccccn2)O1.O=C(O)C(F)(F)F.O=C(O)C(F)(F)F,1.437
7,CCOC(=O)CN1C[C@@H]2OCCN(c3ncc(F)cn3)[C@@H]2C1,86.46
8,O=C(O)C(F)(F)F.c1ccc(NC[C@@H]2CCC[C@@H]3CN(Cc4cc[nH]n4)C[C@@H]32)nc1,-6.028
9,CN(C)Cc1cncc2c1CCN(CC(=O)N(C)C)C2,91.67
10,COc1cccc(Cn2cc(C3=CCN(CC(=O)N(C)C)CC3)cn2)c1,105.2
11,COc1ccc(C(=O)C2CCCN(Cc3ccc(C)o3)C2)c(OC)c1 (stereo not drawn),-6.752
12,O=C(O)C(F)(F)F.c1ccc(NC[C@@H]2CCC[C@@H]3CN(Cc4cccnc4)C[C@@H]32)nc1,90.18
13,COc1ccc2c(c1)C1(CCNCC1)CC2NC1CC1.Cl.Cl (stereo not drawn),123.6
14,CCN1C[C@H]2N(c3ncccn3)CCC[C@@]2(C(=O)NCC2CC2)C1,121.2
15,O=C(Cc1cccs1)N1C[C@@H]2OCCN(CC3CCCO3)[C@@H]2C1.O=C(O)C(F)(F)F (stereo partly drawn),-0.9645
16,CC(C)S(=O)(=O)N1C[C@@H](c2ccccc2)[C@H]2[C@H]1CCCCCN2C,189.5
17,Cn1cc(N2C[C@@H]3CN(Cc4ccccn4)C[C@@H]3C2=O)cn1.O=C(O)C(F)(F)F.O=C(O)C(F)(F)F,-17.49
18,Cn1ccnc1CN1CCC2(CC(=O)N(c3ccccn3)C2)C1.O=C(O)C(F)(F)F.O=C(O)C(F)(F)F (stereo not drawn),-3.39
19,Cc1nc(N2C[C@H]3CC[C@@H](C2)N3)nc2cc(S(C)(=O)=O)ccc12,4.923
20,COc1ncccc1CN1C[C@H]2CCN(c3ncccn3)C[C@H]2C1.O=C(O)C(F)(F)F,102

row,Compound,Percent Effect [%]
1,O=C(O)C(F)(F)F.O=C(O)C(F)(F)F.c1cncc(COC[C@@H]2CCC[C@]23CNCCO3)c1,101.8
2,O=C(O)C(F)(F)F.O=C1[C@H]2CN(Cc3ccc(F)cc3)C[C@H]2CN1c1cncnc1,-0.4188
3,O=C(O)C(F)(F)F.O=C(O)C(F)(F)F.O=C1[C@H]2CN(Cc3ccoc3)C[C@H]2CN1Cc1cccnc1,-13.37
4,O=C(O)C(F)(F)F.O=C(O)C(F)(F)F.O=C(c1cccnc1)N1CCN2C[C@H](Oc3cncnc3)C[C@H]2C1,-8.279
5,Fc1cnc(N2CCO[C@H]3CN(CC4CCOC4)C[C@H]32)nc1 (stereo partly drawn),71.68
6,CCC1CCCCN1CCc1ccncc1 (stereo not drawn),-22.38
7,O=C(O)C(F)(F)F.O=C(O)C(F)(F)F.O=C(O)C(F)(F)F.c1cncc(CN2CCO[C@H]3[C@H](OCCN4CCCC4)CC[C@@H]32)c1,103
8,O=C(O)C(F)(F)F.O=C(O)C(F)(F)F.O=C1CC2(CCN(CC3CC3)C2)CN1c1cccnc1 (stereo not drawn),7.384
9,O=C(O)C(F)(F)F.O=C(O)C(F)(F)F.c1ccc(N2CC[C@@H]3CN(Cc4ccncc4)CCO[C@@H]3C2)cc1,-7.726
10,Cc1nc(CN2CCCC3(CCN(c4cccnc4)C3=O)C2)cs1.O=C(O)C(F)(F)F.O=C(O)C(F)(F)F (stereo not drawn),-13.68
11,O=C1[C@@H]2CCN(C3CCC3)C[C@@H]2OCCN1Cc1ccncc1,-0.008003
12,OCCN1CCN(Cc2cc3c(cc2Br)OCCO3)CC1,1.369
13,COC(=O)CCC(=O)NC(C)Cc1ccccc1Br (stereo not drawn),5.861
14,O=S1(=O)CCC(n2cc(C3=CCN(CCc4ccccc4)CC3)cn2)C1 (stereo not drawn),-5.355
15,Cc1cc(N2CCC(NC(C)Cc3ccsc3)CC2)nc(N)n1 (stereo not drawn),-1.435
16,Cc1cc(CN2C[C@H]3CCC[C@@]3(COCC3CCOCC3)C2)no1.O=C(O)C(F)(F)F,1.109
17,Cn1cc(CN2CC[C@@H]3[C@@H]2CCN3C(=O)Cc2cccc(F)c2)cn1.O=C(O)C(F)(F)F,-1.291
18,CN(C)C(=O)CN1C[C@@H]2CC[C@H](C1)N(Cc1c(Cl)cncc1Cl)C2,-12.98
19,CC(C)N1CCCC(Cc2nccnc2Cl)C1 (stereo not drawn),102.4
20,CN(C)C(=O)CN1C[C@@H]2CC[C@H](C1)N(C(=O)Cc1ccccc1Cl)C2,-1.206

row,Compound,Percent Effect [%]
1,Cc1cc(CN2C[C@@H]3COC[C@]3(CNS(C)(=O)=O)C2)no1.O=C(O)C(F)(F)F,-0.4635
2,CSCCCN1CC[C@@]2(O)CCN(c3ncccn3)C[C@H]2C1,-7.567
3,O=C(O)C(F)(F)F.c1cnc(N2CCO[C@H]3CN(Cc4csnn4)C[C@H]32)nc1,-24.49
4,COCCO[C@H]1COCCN(C2CCN(C)CC2)C1,-1.205
5,O=C(O)C(F)(F)F.O=C(O)C(F)(F)F.O=C(O)C(F)(F)F.c1cncc(CN2CCN3C[C@H](Oc4cncnc4)C[C@H]3C2)c1,97.08
6,CC(=O)N1CCC2(CC1)c1ncc(-c3cccnc3)n1CCN2C,84.46
7,COc1ccc(CN2C[C@H]3CCC[C@@H](CN(C)C4CC4)[C@H]3C2)cn1.O=C(O)C(F)(F)F.O=C(O)C(F)(F)F,14.86
8,COc1cccc(C2=CCN(CCN3CCCC3=O)CC2)c1,-10.09
9,CCn1ccnc1CN1CCN(C(C)C)CC1C (stereo not drawn),-27.31
10,c1cc(CN2CC[C@@H]3CN(c4cncnc4)C[C@@H]3C2)ccn1,100.2
11,COc1cccc(CN2CCN3C(=O)NC[C@H]3C2)n1,7.899
12,COCC(=O)NC[C@H]1C[C@@H]2CCN1C[C@@H]2CN1CCc2ccccc2C1,-3.386
13,NC1(c2nc(-c3cccs3)cc(=O)[nH]2)CCCCC1,-5.956
14,CCS(=O)(=O)N1CCc2c(CN3CCOCC3)cncc2C1.Cl.Cl,105.6
15,CCN1CCc2[nH]cnc2C12CCN(c1ccc(Cl)cn1)CC2,20.82
16,CCN(CC)CCN1CCO[C@H]2[C@@H](OCc3ccncc3)CC[C@@H]21.O=C(O)C(F)(F)F.O=C(O)C(F)(F)F.O=C(O)C(F)(F)F,3.809
17,CCc1nnc(CN(C)C(=O)CN2CC(c3ccccc3)CC2=O)o1 (stereo not drawn),5.104
18,Cc1nnc(N2CCNCC2)c(C(N)=O)c1C,-61.72
